Measurements published in the supplement of paper PMC3724861.
The full list was thinned out, with hits kept by preference. The hit rate among all sequences tested is not known here. Unmarked numbers belong to inactive results.

test system: T1, Caupolican (Caup) homeodomain DNA-binding domain; assay: PBM E-score (8-mer, recovered from the published 9-mer minima) (E-score (dimensionless, -0.5 to 0.5)); Drosophila protein; higher = stronger relative binding preference, active = 0.31 or more
T1 sequence: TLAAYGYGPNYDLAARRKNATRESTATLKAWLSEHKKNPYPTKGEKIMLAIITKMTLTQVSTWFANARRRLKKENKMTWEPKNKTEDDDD
In short: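 Caup's homeodomain DNA-binding domain (residues 214-303) was produced by in vitro transcription and translation and applied at 100 nM to custom-designed protein binding microarrays. Each value is an enrichment score giving relative binding preference for a short DNA word; higher means stronger. Published 9-mer scores were the minimum of their two constituent 8-mer scores, and the 8-mer values were recovered from those minima. A cutoff of 0.31 marks candidate binding sequences.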

Row | Sequence | PBM E-score
1 | GGTGGTTA | 0.0166
2 | CACTCCCC | -0.125
3 | AATGGATA | 0.0292
4 | GGGTACTA | 0.152
5 | AAAGGTAC | 0.12
6 | CTTATTGA | 0.0828
7 | CCAGTACC | -0.0496
8 | GTACATCA | 0.383 (active)
9 | AACGTGTG | 0.111
10 | CTCTTCTA | -0.00512
11 | ACTACACC | 0.281
12 | AAGTGAGA | -0.0758
13 | ATGTCAAA | 0.359 (active)
14 | CCACTAGG | -0.169
15 | GCTGGTAC | 0.0272
16 | AGATCGGA | 0.0416
17 | ATCATGGA | 0.00242
18 | ATGTACCG | 0.287
19 | GAACATCA | 0.259
20 | AACACGTT | 0.292
21 | ATGGCGTA | 0.002
22 | AGTACATA | 0.381 (active)
23 | TATACATA | 0.326 (active)
24 | CAGGTACA | 0.298

Row | Sequence | PBM E-score
25 | CGAACGTC | -0.121
26 | GTGATGTA | ≥ 0.383 (active)
27 | ACATCATC | 0.251
28 | AGCATGAC | 0.0874
29 | GGAATGAA | 0.00414
30 | AGTGACAC | 0.198
31 | ACCCGCAT | 0.00073
32 | CTAGCAAC | 0.101
33 | GATATGGC | -0.0691
34 | ACTATCGG | -0.056
35 | ACAAACCG | 0.0217
36 | AAAGGTCT | -0.0899
37 | ACATTACA | ≥ 0.37 (active)
38 | CGTCTGCC | -0.188
39 | ATGCGGGA | -0.0659
40 | CTACAGGA | 0.245
41 | GAGCTCAA | -0.094
42 | TACACGTA | 0.361 (active)
43 | AACTAACT | -0.00416
44 | AGTGTAAC | 0.2
45 | AGCTGGTG | -0.0997
46 | AGAACATA | 0.318 (active)
47 | ACATATAA | 0.35 (active)
48 | ATGTTCAC | 0.334 (active)

Row | Sequence | PBM E-score
49 | TTTGAAAA | 0.105
50 | ACATGTTA | 0.452 (active)
51 | ACTAGCCA | 0.0322
52 | AATTGTAA | 0.209
53 | ATTTGTAG | 0.239
54 | ACTAGCTC | 0.0549
55 | ATCTTGTA | 0.375 (active)
56 | CATGGCCC | -0.169
57 | AAAGGCGT | -0.125
58 | CATGGATA | 0.157
59 | ATGACATA | 0.379 (active)
60 | CTTAATCA | 0.013
61 | TAAATATA | 0.187
62 | GGAACATA | 0.271
63 | AACATTGG | 0.159
64 | ACAGAAGA | 0.101
65 | CTGACAAA | 0.132
66 | ATCCTCCG | -0.0647
67 | AAAACATG | 0.419 (active)
68 | CAGGGATC | -0.124
69 | AGCCCATG | 0.00842
70 | CGTGTTAG | 0.285
71 | CCTTGCTA | 0.0673
72 | AGAACATC | 0.235

Row | Sequence | PBM E-score
73 | AACCCCCG | -0.284
74 | ATGTAGAA | 0.281
75 | ATATTCGC | 0.0752
76 | GTGAAGGA | -0.0495
77 | CCATGTTA | 0.406 (active)
78 | GAACAATA | 0.166
79 | CCCCTCGC | -0.261
80 | CTATTACC | 0.0284
81 | ACACGTCT | 0.203
82 | ATCTGTTG | 0.128
83 | AGAACACG | 0.33 (active)
84 | CTGACATC | 0.28
85 | CGTGTAAG | 0.333 (active)
86 | ACATGACA | ≥ 0.43 (active)
87 | GGACATCA | 0.234
88 | GAGAACGC | -0.0756
89 | AAATGGTA | 0.174
90 | ATGTCAAT | 0.359 (active)
91 | AATCGTGA | 0.102
92 | CATGTACA | 0.469 (active)
93 | CACTGATG | 0.107
94 | AGTACCAA | 0.128
95 | AAAAAAGA | -0.0444
96 | TGCGATAA | 0.101

Row | Sequence | PBM E-score
97 | ATTCAGTC | 0.00318
98 | GATGTACA | 0.404 (active)
99 | ACCAGGCT | -0.045
100 | TACATGAA | 0.383 (active)
101 | CCCCTTGA | -0.156
102 | AATCTCAG | 0.0346
103 | GATGTCGA | 0.217
104 | CCTATGAA | -0.0468
105 | CGTACAGC | 0.00506
106 | CAGCCTGG | -0.164
107 | GATAATCA | 0.0651
108 | GCCGTGTA | 0.341 (active)
109 | CCTGTACA | 0.32 (active)
110 | GTGTATAA | 0.202
111 | ATCGTGTC | 0.336 (active)
112 | AGGAGTTG | 0.0303
113 | ATGTTTAG | 0.284
114 | CAAGTTCA | 0.0645
115 | CCGACGCG | -0.167
116 | GATCTACA | 0.145
117 | CAATGTAA | 0.312 (active)
118 | TATCGTAA | 0.114
119 | ACGTGTGA | 0.155
120 | GACACGGA | 0.286

Row | Sequence | PBM E-score
121 | GCACAACA | 0.211
122 | ACCTTAAA | -0.0366
123 | AGAACACT | 0.108
124 | AAGTAATT | 0.18
125 | CAACAACA | 0.408 (active)
126 | GAATACAC | 0.25
127 | GCTACACA | 0.185
128 | CTAGCGAG | -0.138
129 | GATTGTAA | 0.205
130 | AACATTTA | 0.275
131 | TAACTTCA | 0.137
132 | GCCGGGTA | -0.161
133 | GGTGTAAA | 0.24
134 | AACACTAC | 0.222
135 | GCACGTCC | -0.0893
136 | AAAACAAC | 0.214
137 | TGTCATAA | 0.338 (active)
138 | ACAACAGT | 0.205
139 | ACACCACC | 0.0972
140 | AATACATA | 0.362 (active)
141 | AGATGTTG | 0.203
142 | CACAAACA | 0.24
143 | AGCACATA | 0.0614
144 | GATGCCTA | 0.0242

Row | Sequence | PBM E-score
145 | AACATATA | 0.323 (active)
146 | CCGTGTCA | 0.278
147 | GAATGTCA | 0.169
148 | ATATGATG | 0.183
149 | CGCAGAAC | -0.0278
150 | CTACATAA | 0.22
151 | ACATGAGA | 0.344 (active)
152 | CACAAGAA | 0.0855
153 | AAGTAGTC | 0.159
154 | ATCGTTCG | 0.0642
155 | CCAACAAC | 0.178
156 | CGTTATTA | 0.116
157 | TGTTAACA | 0.371 (active)
158 | TGTATCAA | 0.315 (active)
159 | AGTGTAAA | 0.13
160 | CCTGTCAC | 0.144
161 | GGATCTCA | -0.137
162 | TGTGTTAA | 0.32 (active)
163 | ATTTGACA | 0.347 (active)
164 | GACGCACA | -0.0232
165 | ATCTGATG | 0.072
166 | GTAACATA | 0.345 (active)
167 | AGTTTCCA | 0.0163
168 | ACTTGAAC | 0.132

Row | Sequence | PBM E-score
169 | CACCTTGC | 0.00581
170 | ACCGTGGA | -0.107
171 | GCTACAAC | 0.169
172 | GTCGGCCA | -0.0886
173 | CTTGTTAA | 0.327 (active)
174 | CCTGTAAC | 0.176
175 | CTTGAAGA | -0.0903
176 | GAAGTCAA | -0.0438
177 | AAACATCA | 0.279
178 | CGTATCAA | 0.0341
179 | CGTTAACA | 0.164
180 | AACAAGAT | 0.334 (active)
181 | CACATGTG | 0.18
182 | AAACGTGG | -0.051
183 | ATGTGTAA | 0.332 (active)
184 | CCCCATGC | -0.233
185 | AGTCTAAG | 0.0473
186 | CCAATGTC | 0.0611
187 | GATGTGCC | -0.0456
188 | GAGTTTAC | -0.00241
189 | AGTAACAC | 0.24
190 | ATTCGTGA | 0.114
191 | CTAGGAGC | -0.193
192 | ACTTCGAT | 0.0903

Row | Sequence | PBM E-score
193 | ATAGACTA | 0.115
194 | ATACAACA | 0.373 (active)
195 | AACGAATG | 0.00089
196 | CACACCGG | -0.087
197 | ACACCCTC | -0.0435
198 | GTAGGCAC | -0.096
199 | GAACTACA | 0.314 (active)
200 | AGTAAGAC | 0.0795
201 | GAGCTCTA | -0.0532
202 | CTATCAGA | -0.0505
203 | CGATTCAG | -0.0377
204 | GGGACATA | 0.113
205 | ATGTTTGA | 0.327 (active)
206 | TCGGCAAA | -0.0466
207 | CGATAACA | 0.244
208 | CCATGGAC | -0.0492
209 | ATATGTCG | 0.302
210 | CTGTCAAA | 0.164
211 | CATAGAGA | 0.113
212 | CGTTAAGC | -0.0697
213 | ACATGCAC | 0.393 (active)
214 | CATGACAA | 0.283
215 | ATATGCGA | 0.0126
216 | TAATTAAA | 0.191

Row | Sequence | PBM E-score
217 | ATAACACG | ≥ 0.334 (active)
218 | GAACATTA | 0.219
219 | AAGCATCA | 0.0394
220 | ATGTAATG | 0.37 (active)
221 | ATGGTACA | 0.32 (active)
222 | ATGTTAAT | 0.352 (active)
223 | GAGTAGTA | 0.0893
224 | GCATGTAC | 0.413 (active)
225 | CGATATTA | 0.219
226 | ATAGTCCG | 0.00249
227 | AGGCGTCG | -0.157
228 | CAGTTCTA | 0.0212
229 | TTACTCAA | 0.0597
230 | TACACGCA | 0.29
231 | ATCGGGGG | -0.264
232 | ACAAGGTA | 0.335 (active)
233 | GATGTTCC | 0.281
